Results: PubChem BioAssay (NCI)
The panel holds about 83,000 compounds, 20% with a hit somewhere; the sample as a whole holds those more often.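 A percent growth of 40 corresponds to 60% growth inhibition; 0 means no net growth; -100 means all cells died. Active threshold: below 10.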 Unmarked numbers belong to inactive results. Calls of active or inactive are those of the source.

test system: A549/ATCC NSCLC; assay: NCI-60 one-dose screen, 48 h (100 = growth as untreated, 0 = no growth, -100 = all killed); conditions: 10 µM unless noted
Description: Growth inhibition of the A549/ATCC human Non-Small Cell Lung tumor cell line is measured as a screen for anti-cancer activity. Cells are grown in 96 well plates and exposed to the test compound for 48 hours. Compounds are tested at a single concentration, which is 10^-5 M for most compounds. The reported endpoint is percent growth (GI% or GIPRCNT), where numbers from 0 - 100% represent growth inhibition, and numbers from -100% - 0 represent cell death. For example, a value of 40 represents 60% growth inhibition. A value of 0 means no net growth occurred over the course of the experiment. A value of -40 indicates 40% of cells at the beginning of the experiment died by the end of the experiment. A value of -100 means all cells are dead at the end of the experiment.
NCI-60 Human Tumor Cell Lines Screen was performed using the standard one-dose NCI protocol, which is described in more detail at https://dtp.cancer.gov/discovery_development/nci-60/default.htm.
Compounds with GIPRCNT values below 10 were considered active. Activity score was based on GIPRCNT using the following formula: […]
Score is 0 for GIPRCNT values of 100 or above, 50 for GIPRCNT values of 0, and 100 for GIPRCNT values of -100.

| SMILES | growth |
| --- | --- |
| CCCCCN1C(=O)CCC1=O | 99% |
| NS(=O)(=O)c1ccc(-n2nc(-c3ccc(Br)cc3)ccc2=O)cc1 | 58% [100 µM] |
| CNc1nc(NC2CCCC2)nc(Sc2ccc(OC)cc2)n1 | 20.3% [100 µM] |
| C/C(=C\CCc1ccoc1)CC/C=C(\C)CCCN1CCOCC1 | 63.6% |
| COc1cccc(N2CCN(c3cccc(C)n3)CC2)c1 | 95.6% |
| COC(=O)[C@H](Cc1cn(C)cn1)NC(=O)[C@@H](NC(=O)Nc1cc(C(F)(F)F)cc(C(F)(F)F)c1)C(C)C | -73% [100 µM] (active) |
| C=C1CC[C@@H]2[C@](C)(COC(C)=O)[C@H](OC(C)=O)CC[C@@]2(C)[C@@H]1CC(NCc1ccccc1)C1=CCOC1=O (stereo not given in full) | 49.2% |
| CC(C)N(Cc1ccccc1)c1c(Cl)ssc1=O | 88.8% |
| COc1cc(Cl)cc(-c2nn(-c3cccc(NC(=O)c4cc(C(F)(F)F)cc(C(F)(F)F)c4)c3)cc2-c2ccncc2)c1 | 43.5% |
| CCCCNCCCN(CCCC)CCCNCCCC | 95.4% |
| Oc1ccc(/C=N/Nc2nc3ccccc3s2)c(O)c1 | 18% |
| Nc1ccccc1-c1ccn[nH]1 | 89.6% |
| CC(=O)c1ccc(NS(=O)(=O)c2ccc([N+](=O)[O-])cc2)cc1 | 95.5% |
| COc1ccc(/C=C2\CCc3ccccc3C2=O)cc1 | 77.4% |
| COc1cc(C(=O)/C=C/c2cccc(Nc3ccnc4cc(Cl)ccc34)c2)cc(OC)c1OC | -38.7% (active) |
| O=c1c2c(=NCCCN3CCCC3)cc3c(=O)n(CCCN4CCCC4)c(=O)c4c(NCCCN5CCCC5)cc(c(O)n1CCCN1CCCC1)c2c4-3 | 7.79% (active) |
| CCCCCc1c(C)[nH]c(/C=C2\N=C(c3ccc[nH]3)C=C2OCc2ccccc2)c1C | -70% [100 µM] (active) |
| c1ccc(-c2nc(Nc3nccnn3)c3ccccc3n2)cc1 | 102% |
| CCc1nn2c(-c3ccc(Cl)cc3C)c(-c3cc(OC)c(OC)c(OC)c3)nc2s1 | 82.7% |
| Clc1ccc2nc(CI)c(CI)nc2c1 | 96.1% |

| SMILES | growth |
| --- | --- |
| CCN(CC)c1ccc(C(=C2C=CC(=[N+](CC)Cc3cccc(S(=O)(=O)O)c3)C=C2)c2ccc(N(CC)Cc3cccc(S(=O)(=O)O)c3)cc2)cc1 | -4.01% (active) |
| CCNCCCn1c2c(c3ccc(F)cc3c1=O)C(=O)c1cc(OC)cnc1-2 | -62.6% (active) |
| COc1c(O)cc2c(c1CC=C(C)C)OC(=O)c1c(cc(O)c(CC=C(C)C)c1O)O2 | 57.1% |
| O=C1C(=O)c2c(nc3ccc(Cl)cn23)-c2ccccc21 | -80.8% (active) |
| OCc1n(Cc2ccc3ccccc3c2)cc[n+]1Cc1ccc2ccccc2c1 | 68.6% |
| CCN(CC)CCNCC(=O)Oc1ccc(/C=C/C(=O)CC(=O)/C=C/c2ccc(OC(=O)CNCCN(CC)CC)c(OC)c2)cc1OC | 38.2% |
| COc1cc(NC(C)CCCN)c2nc(C)ccc2c1Oc1ccc(F)cc1 (stereo not given) | 90% |
| CCOC(=O)N1CCC(N=C2CSc3nnc(-c4cc(C(F)(F)F)cc(C(F)(F)F)c4)n3N2)CC1 | 21.5% |
| COc1cc(/C=C/c2cc(/C=C/c3ccc(O)c(OC)c3)n(C(=O)Cc3ccccc3)n2)ccc1O | 4.22% (active) |
| [N-]=[N+]=NCc1cccc(/C(O)=C/C(=O)C(=O)O)c1 | 93.6% |
| O=C1C=CC(=O)N1c1ccccn1 | 96.9% |
| FCc1ncc(-c2ccc(C(F)(F)F)cc2)c(NC2CCCCCC2)n1 | 7.62% [100 µM] (active) |
| COc1ccc2nc(NC(=O)CN3CCn4c(nnc4C(F)(F)F)C3)sc2c1 | 88.4% |
| COc1ccc(-c2ccc(O)c(C(=O)/C=C/c3cc(OC)c(OC)c(OC)c3)c2)cc1 | 80.5% |
| CC(C)=CCCC(C)c1ccc(C)c2c1OCN(CC1CCNCC1)C2 (stereo not given) | 54.1% |
| Nc1ccc2c(c1)Cc1cc(Cl)c(Cl)cc1-2 | 59.1% |
| Fc1ccccc1C1c2ccccc2-c2nccn21 (stereo not given) | 94.9% |
| CCCCCCCCCCCCCCCCNC(=O)Nc1ccc2ccccc2c1 | 107% |
| C=CCN(/C=C/CN(CC=C)CC=C)CC=C | 99.6% |
| O=C1CNc2cc(Cl)ccc2N1 | 113% |
